Compound activity: PubChem BioAssay, several laboratories
The list is not random: actives were taken first. Their share in the collection is about 1.8%.
Beta cell apopt: blocks beta cell apoptosis; INS-1E cytokine-induced death, ATP luminescence, 48 h; percent of positive-control rescue, neutral wells zero; 300,000 compounds, 0.8% hits; protection from apoptosis, % (test concentration not listed); AID 435005;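 active means Every replicate reaches about 75%, or at least half do and their mean reaches it too, limit read from the data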;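 further: 0% = cytokine-treated negative control wells and 100% = positive control rescue; higher means more ATP so stronger rescue from cytokine killing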
697 NFkB inh: inhibitors of the PMA/ionomycin-induced NF-kB reporter in 697 B cells. 697 B-cell NF-kB luciferase reporter, 16 h. inhibition, % at 4 µM. 330,000 compounds, 0.33% hits; in the data active means inhibition above about 35%
Jurkat NFkB inh: lowers PMA/ionomycin-induced NF-kB signal in Jurkat cells; 330,000 compounds, 0.53% hits; AID 435003; inhibition, % at 4 µM; PMA/ionomycin-induced NF-kB luciferase reporter, luminescence; in the data active means inhibition above about 50%
Gli-Sufu block: Gli-Sufu pathway antagonism | Sufu-KO-LIGHT fibroblasts, Gli luciferase reporter luminescence | inhibition, % at 5 µM | 340,000 compounds, 0.74% hits;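 active means inhibition above about 55%, limit read from the data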;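 further: 0% = DMSO-treated cells and 100% = wells with medium but no cells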
Jurkat NFkB conf: lowers PMA/ionomycin-induced NF-kB signal in Jurkat cells | shares compounds with Jurkat NFkB inh | Jurkat NF-kB luciferase, 16 h | inhibition, % at 4 µM | 2,700 compounds, 27% hits | AID 435020;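 active means inhibition reaching about 45% at 4 µM in either replicate, limit read from the data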;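 further: plate controls were PMA/ionomycin stimulated DMSO wells for no effect and unstimulated DMSO wells for full effect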
* hit, by the source's call; / = no result shown.

SMILES | Beta cell apopt | 697 NFkB inh | Jurkat NFkB inh | Gli-Sufu block | Jurkat NFkB conf
COc1ccccc1NC(=O)c1oc2ccccc2c1NC(=O)c1cc(OC)c(OC)c(OC)c1 | 8.9 | -20.2 | 63.6* | 13.8 | 12.8
CC1=C(C(=O)Nc2ccccc2C(=O)NCCCN2CCN(C)CC2)SCCO1 | -6.0 | -14.5 | 2.4 | 32.1 | /
CCCC(=O)NC(c1ccc(C(C)C)cc1)c1ccc2cccnc2c1O (configuration not stated) | / | -32.9 | 59.8* | / | 80.9*
CCN1CCN(c2cc(C)c3cc(NC(=O)CCC(=O)Nc4ccc(OC)c(OC)c4)ccc3n2)CC1 | -6.3 | 6.6 | -4.5 | -0.1 | /
CCOC(=O)CSC1=C(C#N)C(c2ccc(C)s2)CC(=O)N1 (configuration not stated) | / | 5.2 | 56.5* | 47.9 | 49.0*
CCC(C)(C)NC(=O)Nc1cc(Cl)ccc1OC | 3.3 | -20.0 | -5.3 | -6.8 | /
CCn1c(SCC(=O)c2cccs2)nnc1-c1ccco1 | 1.7 | -28.3 | -5.7 | -10.2 | /
CC1C(=O)N2CCCc3cc(NC(=O)C(=O)NCCc4c[nH]c5ccccc45)cc1c32 (configuration not stated) | -0.4 | 11.6 | 3.3 | -1.0 | /
CC(C)C(=O)Nc1ccc(-c2nc3cccnc3o2)cc1 | 3.0 | -197.9 | -93.4 | -85.5 | /
COc1cc(-c2cccc([C@H]3[C@@H]4C=CC[C@@H](C)[C@@H]4C(=O)N3Cc3ccccc3)c2)cc(OC)c1OC | / | 0.9 | / | 5.7 | /
CC(=O)Nc1ccc(CN2CCCC(CO)(Cc3ccccc3C)C2)cc1 (configuration not stated) | 4.8 | -4.9 | 6.7 | 38.2 | /
O=C(OCCN1C(=O)c2cccc3c(N4CCOCC4)ccc(c23)C1=O)c1ccc(Cl)cc1 | 4.2 | -55.7 | 64.3* | -8.2 | 37.4
CCOc1ccccc1C(=O)Nc1ccc2nc(N3CCN(c4ncccn4)CC3)cc(C)c2c1 | -5.2 | -49.4 | 70.2* | 18.5 | 43.7
COC(=O)c1cc(OC)c(OC)cc1NC(=S)NC(=O)c1ccco1 | 1.5 | -18.0 | 85.5* | 19.4 | -2.2
COc1ccc(Cl)cc1NC(=O)CCc1nnc2ccc(N3CCC4(CC3)OCCO4)nn12 | 4.4 | -4.9 | -2.2 | -8.6 | /
CCCCn1c(N)c(N(CC(C)C)C(=O)c2cccc(S(=O)(=O)N3CCCCCC3)c2)c(=O)[nH]c1=O | / | 1.7 | -4.2 | 2.7 | /
COc1cc2nc(NC(=O)c3ccco3)sc(=O)c2cc1OC | -0.5 | 24.3 | 79.6* | 11.8 | 88.9*
COc1ccccc1NC(=S)N(Cc1ccco1)Cc1cc2cc(C)c(C)cc2[nH]c1=O | 8.8 | -17.0 | 66.8* | 6.9 | 5.0
CCn1c2c(c(=N)c3c1CCC3)CCCC2 | 12.6 | -8.7 | 41.3 | 4.4 | /
O=C(/C=C/c1cccs1)N1CCc2ccccc21 | 9.6 | -193.5 | -161.0 | -83.1 | -102.3
COC(=O)c1[nH]c2ccc(Br)cc2c1NC(=O)CN1CCN(C2CCCCC2)CC1 | -10.9 | -0.6 | 68.3* | 16.3 | 45.6*
C/C(=N\Nc1ccc2nncn2n1)c1ccccn1 | 79.6* | -21.7 | 55.2* | 74.1* | 31.6
O=c1c(C=NCCCn2ccnc2)c(-c2ccccc2)[nH]n1-c1nc2ccccc2s1 | -7.0 | 33.6 | 9.6 | -17.4 | /
COc1ccc(-c2ccc([C@H]3[C@H]4C=CC[C@@H](C)[C@@H]4C(=O)N3Cc3ccccc3)c(F)c2)cc1OC | 11.1 | 6.7 | 10.1 | -12.9 | /
CCOC(=O)c1c(N)sc(C(=O)Nc2ccccc2F)c1C | 7.9 | -175.4 | -185.9 | -118.5 | -146.4
SMILES | Beta cell apopt | 697 NFkB inh | Jurkat NFkB inh | Gli-Sufu block | Jurkat NFkB conf
COc1ccc(/C=N\NC(=O)c2ccccc2F)cc1COc1ccc(F)cc1F | 11.3 | -6.3 | 61.2* | 11.9 | 43.7
CSc1nnc(-c2sc3cc(C(F)(F)F)cnc3c2-c2ccccc2)n1C | 10.9 | -12.7 | 55.6* | 5.2 | 17.1
NC(=O)c1ccc(NC(=O)CCCN2C(=O)NC3(CCCC3)C2=O)cc1 | -2.1 | 15.0 | -9.2 | -6.8 | /
Cc1noc(C)c1COc1cccc(C(=O)OCC(=O)N2CC(=O)Nc3ccccc32)c1 | 15.8 | 6.0 | 57.6* | 3.4 | 48.4
C#CCOCCOCCOCCNc1nc(N2CCN(C(=O)CCCCCCCCCCNC(=O)[C@@H](CCC(=O)O)n3cc(CCCCCN)nn3)CC2)nc(N2CCN(C(=O)CCCCCCCCCCNC(=O)[C@H](CO)n3cc(CCCCCN)nn3)CC2)n1 | -16.7 | 7.4 | 11.7 | -11.6 | /
CN(CCC#N)c1ccc(/C=C(\C#N)c2ccccn2)cc1 | 5.2 | -17.6 | -28.7 | -76.0 | /
CC(C)(C)NC(=O)NC(=O)COc1ccc(Br)cc1Br | 3.9 | -201.4 | -210.4 | -105.3 | -100.8
COc1ccccc1C1c2ccc3ccccc3c2Oc2ncn(CCN(C)C)c(=N)c21 (configuration not stated) | 44.7 | 7.4 | 77.7* | 8.4 | 13.2
CC(C)Oc1ccc2c(=O)c(-c3ccccc3)coc2c1 | 7.2 | -211.2 | -185.3 | -123.5 | -82.7
COc1ccc(C(NC(=O)C(C)C)c2ccc3cccnc3c2O)cc1 (configuration not stated) | 104.2* | -22.2 | 61.1* | 50.6 | 64.6*
CC(NC(=O)c1cc(COc2ccccc2)on1)c1nccs1 (configuration not stated) | 1.1 | -141.9 | -144.6 | -8.2 | /
COC(=O)c1ccc(NC(=O)C(=O)c2cccn2C)cc1 | 13.6 | -121.5 | -169.8 | -101.2 | -105.4
CC(C)c1ccc(/C=C/C(=O)NC2=NCCS2)cc1 | 0.1 | -170.7 | -204.4 | / | -101.8
COC(=O)CSc1nc2ccccc2c(=O)n1C | -2.5 | -13.4 | -9.3 | 3.0 | /
C#CCOCCOCCOCCNc1nc(N2CCN(C(=O)CCCCCCCCCCNC(=O)[C@@H](CCC(=O)O)n3cc(CCCCCN)nn3)CC2)nc(N2CCN(C(=O)CCCCCCCCCCNC(=O)[C@H](CCCCN)n3cc(C[C@@H](C)CC)nn3)CC2)n1 | 7.3 | 5.7 | -2.0 | -10.5 | /
O=C1CN(C(=O)COc2cccc(F)c2)c2ccccc2N1 | 4.7 | 21.7 | 2.4 | / | /
COc1ccc(-c2c[n+]3c(n2-c2c(C)n(C)n(-c4ccccc4)c2=O)CCCCC3)cc1 | -4.0 | 21.8 | 23.3 | -1.1 | /
Cn1cccc1/C=C1\SC(=Nc2ccc(O)cc2)NC1=O | 18.1 | -52.4 | 56.0* | 37.4 | 8.2
Cc1cc(C(=O)NC2CCCc3c2cnn3-c2ccc(C)c(C)c2)no1 (configuration not stated) | 6.4 | -45.1 | 18.5 | 16.9 | /
Cc1ccc(N2C(=O)c3cccc(Oc4ccc(Cl)cc4)c3C2=O)c(C)c1 | 9.4 | -3.4 | 14.6 | 1.8 | /
COc1ccc(Cl)cc1NC(=O)/C=C/C(=O)O | -1.5 | -11.1 | -6.7 | -2.4 | /
CCOc1ccc(OCC)c(NC(=O)CN2CCN(c3cccc(C)c3)C(C)C2)c1 (configuration not stated) | 17.8 | -20.1 | 58.0* | -7.0 | 19.4
O=C(COC(=O)c1ccc([N+](=O)[O-])s1)NCc1ccc(F)cc1 | -1.5 | 19.0 | 1.5 | 3.1 | /
CCOc1ccc(-c2c(C(=O)N/N=C/c3ccc(OC(C)C)cc3)nnn2-c2nonc2N)cc1 | -10.7 | 4.1 | -15.1 | 1.4 | /
CC(=O)c1cccc(NC(=O)c2ccc3c(c2)CCCC3)c1 | -1.2 | -57.3 | -104.5 | -54.4 | /
CCCc1cc(C(=O)OC)c2ccccc2n1 | -2.5 | -0.6 | 1.2 | 2.2 | /
COc1ccc(NS(=O)(=O)c2cc(-c3cnc(C4CC4)o3)ccc2C)cc1 | 17.4 | -18.8 | 59.1* | -8.8 | 48.9*
